DYRK1A inh: rat Dyrk1A kinase inhibitors, primary screen, biochemical, single point, plate reader; ADP-Glo luminescence, NFATc1 peptide; inhibition, % at 12.5 µM; actives 0.43% (n = 310,000); in the data active means inhibition above about 50%
CDK5 inh: inhibitors of human CDK5/p35 kinase, primary screen, biochemical, single concentration; Recombinant CDK5/p35, ADP-Glo luminescence, 60 min; inhibition, % at 10 µM; actives 0.01% (n = 330,000);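 active means highest replicate inhibition of at least 50% and at least 75% of replicates reaching 50%; inconclusive means only one of the two criteria met; inactive means both criteria failed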
dFosB activator: activators of delta FosB homodimer, primary screen, biochemical, fluorescence polarization, TAMRA-CDK5 oligo, single point. Protein FosB (Mus musculus), P13346. purified delta FosB; percent of positive-control signal above neutral wells. activation, % at 25 µM. actives 0.99% (n = 340,000). AID 493131, 2011;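 active means mean activation above about 17%, with every replicate also reaching it, limit read from the data, passing the limit was not always enough; inconclusive means only one of the two conditions met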
Target sequence (P13346 whole entry, looked up): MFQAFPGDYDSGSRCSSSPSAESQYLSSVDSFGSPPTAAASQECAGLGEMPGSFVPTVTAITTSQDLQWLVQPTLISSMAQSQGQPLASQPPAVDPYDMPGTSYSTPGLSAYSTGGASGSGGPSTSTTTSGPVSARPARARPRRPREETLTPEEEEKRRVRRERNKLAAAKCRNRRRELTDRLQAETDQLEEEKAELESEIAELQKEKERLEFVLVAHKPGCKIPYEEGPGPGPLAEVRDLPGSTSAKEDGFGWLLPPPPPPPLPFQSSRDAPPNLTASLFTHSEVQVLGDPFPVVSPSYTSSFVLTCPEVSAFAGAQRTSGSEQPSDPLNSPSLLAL
SMARCA2 activ: SMARCA2 (BRM) function activators, primary screen, cell-based, luminescence, high throughput; activation, % at 9.1 µM; AID 652017, 2013; actives 1% (n = 370,000); MG213 cells, MMTV-luciferase reporter, dexamethasone, overnight; in the data active means activation above about 7.8%
Rtt109 Vps75: inhibitors of C. albicans Rtt109/Vps75 HAT, primary screen, biochemical, ThioGlo CoA-SH fluorescence, plate reader; AID 540336, 2011; actives 0.16% (n = 330,000); inhibition, % at 34.9 µM; purified Rtt109/Vps75, 4 h;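 active means inhibition of at least 50% in every replicate; inconclusive means best replicate reaches 50% inhibition but some replicates fall short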
esBAF inh: Bmi1 luciferase reporter increase in mESCs, primary screen, esBAF inhibitor project, mouse ES cells, Bmi1 luciferase knock-in, single point; 24 h; 100% = twice the neutral-well signal; reporter increase, % at 12.5 µM; actives 2% (n = 350,000); in the data active means activation above about 40%; inconclusive means no clear call, values can overlap the other calls;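 further: a rise in the Bmi1 reporter signal indicates esBAF inhibition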
Hits are given with their value. Hits are enriched below; roughly 3.2% of the tested compounds scored in any of these assays.

Results for O=C(Nc1cccc(Cl)c1)N1C[C@@H]2[C@H](c3ccccc31)[C@H](CO)N2C(=O)c1ccncc1 ?
esBAF inh: inactive

What do the screens show for `O=C(C[C@H]1CC[C@@H](NC(=O)C2CC2)[C@@H](CO)O1)NC1CCC1`?
esBAF inh: inactive

How did C[C@@H]1CN([C@@H](C)CO)C(=O)Cc2cc(NS(=O)(=O)c3ccc(F)cc3)ccc2O[C@@H]1CN(C)S(C)(=O)=O do in these assays?
esBAF inh: inactive

How did COc1cc2c(cc1OC)-c1cc(Nc3cccc(F)c3)nc(=O)n1CC2 do in these assays?
DYRK1A inh: inactive; CDK5 inh: inactive; dFosB activator: inactive; SMARCA2 activ: inactive; Rtt109 Vps75: inactive; esBAF inh: inactive

Results for COc1cc(NC(=O)c2cc3nc(C)cc(C)n3n2)c(OC)cc1Cl ?
DYRK1A inh: inactive; CDK5 inh: inactive; dFosB activator: inactive; SMARCA2 activ: inactive; Rtt109 Vps75: inactive; esBAF inh: 52

What do the screens show for `C[C@@H]1CN([C@@H](C)CO)C(=O)c2cccc(NS(=O)(=O)c3ccccc3)c2O[C@@H]1CN(C)S(C)(=O)=O`?
esBAF inh: inactive

Results for O=C(C[C@H]1CC[C@H](NC(=O)Nc2cc(F)ccc2F)[C@H](CO)O1)Nc1ccccc1 ?
esBAF inh: inactive

What do the screens show for `COc1cccc(NC(=O)N[C@H]2C=C[C@H](CC(=O)N3CCCCC3)O[C@H]2CO)c1`?
esBAF inh: inactive

Results for COc1cc(OC)c(C(=O)Nc2ccc3ccccc3c2)cc1OC ?
DYRK1A inh: inactive; CDK5 inh: inactive; dFosB activator: inactive; Rtt109 Vps75: inactive; esBAF inh: 54

What do the screens show for `Cc1ccc(OCCOc2ccc(Br)cc2)c([N+](=O)[O-])n1`?
DYRK1A inh: inactive; CDK5 inh: inactive; dFosB activator: inactive; SMARCA2 activ: inactive; Rtt109 Vps75: inactive; esBAF inh: 65

What do the screens show for `C[C@H](CO)N1C[C@H](C)[C@@H](CN(C)Cc2ccc(C(=O)O)cc2)Oc2ccc(NC(=O)c3ccncc3)cc2C1=O`?
esBAF inh: inactive

What do the screens show for `C[C@@H](CO)NC(=O)c1ccc2c3n(nc2c1)-c1ccc(Cl)cc1CO3`?
DYRK1A inh: inactive; CDK5 inh: inactive; dFosB activator: inactive; SMARCA2 activ: inactive; Rtt109 Vps75: inactive; esBAF inh: 81.4

How did Cc1ccc(/C=N/NC(=O)c2nnn(-c3nonc3N)c2CNc2ccccc2)cc1 do in these assays?
DYRK1A inh: inactive; CDK5 inh: inactive; dFosB activator: inactive; SMARCA2 activ: inactive; Rtt109 Vps75: inactive; esBAF inh: inactive

How did Clc1cccc(-c2nc3ccc(Br)cn3c2Cc2ccsc2)c1 do in these assays?
SMARCA2 activ: inactive; esBAF inh: 43

Results for COc1cccc(C2c3[nH]c4ccccc4c3C[C@H]3C(=O)N(C4CC4)CC(=O)N23)c1 (stereo partly specified) ?
DYRK1A inh: inactive; CDK5 inh: inactive; dFosB activator: inactive; SMARCA2 activ: inactive; Rtt109 Vps75: inactive; esBAF inh: inactive

How did CC(C)CN1C(=O)c2ccc(NC(=O)c3ccco3)cc2C1=O do in these assays?
DYRK1A inh: inactive; CDK5 inh: inactive; dFosB activator: inactive; SMARCA2 activ: inactive; Rtt109 Vps75: inactive

What do the screens show for `CN(CCCC1CCCC1)C(=O)CCc1nnc(-c2ccccc2)o1`?
DYRK1A inh: inactive; CDK5 inh: inactive; dFosB activator: inactive; SMARCA2 activ: inactive; Rtt109 Vps75: inactive; esBAF inh: 84

What do the screens show for `CCOC(=O)c1c(C)[nH]c2cc(Br)c(O)cc12`?
DYRK1A inh: inactive; CDK5 inh: inactive; dFosB activator: inactive; SMARCA2 activ: inactive; Rtt109 Vps75: inactive; esBAF inh: 54

Results for CCNc1oc(-c2cccc3ccccc23)nc1C#N ?
DYRK1A inh: inactive; CDK5 inh: inactive; dFosB activator: inactive; SMARCA2 activ: inactive; Rtt109 Vps75: inactive; esBAF inh: 60

What do the screens show for `Cc1cccc(-c2cnn(-c3ccccc3)c2N)c1`?
DYRK1A inh: inactive; CDK5 inh: inactive; dFosB activator: inactive; SMARCA2 activ: inactive; Rtt109 Vps75: inactive; esBAF inh: 56

What do the screens show for `N=c1c[n+](N2CCOCC2)[n-]o1`?
DYRK1A inh: inactive; CDK5 inh: inactive; dFosB activator: inactive; SMARCA2 activ: inactive; Rtt109 Vps75: 56; esBAF inh: inactive

How did C[C@@H]1CCCCO[C@H](CN(C)CC2CC2)[C@H](C)CN([C@@H](C)CO)C(=O)c2cc(NC(=O)c3ccncc3)ccc2O1 do in these assays?
esBAF inh: inactive

Results for N#C/C(=C\c1ccc2c(c1)OCO2)C(=O)NCc1ccco1 ?
DYRK1A inh: inactive; CDK5 inh: inactive; dFosB activator: inactive; SMARCA2 activ: inactive

Results for CN1C(=O)CSc2ccc(NC(=O)N3CCc4ccccc43)cc21 ?
CDK5 inh: inactive; dFosB activator: inactive; SMARCA2 activ: inactive; Rtt109 Vps75: inactive; esBAF inh: 93.7

How did O=S(=O)(N[C@H]1CC[C@H](CCn2cc(C3(O)CCCC3)nn2)O[C@@H]1CO)c1ccccc1 do in these assays?
esBAF inh: inactive

What do the screens show for `CC1(C)CC(=O)c2cnc(N3CCc4ccccc4C3)nc2C1`?
CDK5 inh: inactive; dFosB activator: inactive; SMARCA2 activ: inactive; Rtt109 Vps75: inactive; esBAF inh: 69

What do the screens show for `CCCc1cc2c(=O)c(-c3ccc4c(c3)OCCO4)coc2cc1OC(=O)c1ccco1`?
DYRK1A inh: inactive; CDK5 inh: inactive; dFosB activator: inactive; SMARCA2 activ: inactive; Rtt109 Vps75: inactive; esBAF inh: 81

What do the screens show for `CCOC(=O)CNC(=O)c1ccc(Cl)s1`?
CDK5 inh: inactive; dFosB activator: inactive; SMARCA2 activ: inactive; Rtt109 Vps75: inactive; esBAF inh: inactive

Results for O=C(Nc1ccc2c(c1)OCO2)C1CC1 ?
DYRK1A inh: inactive; CDK5 inh: inactive; dFosB activator: inactive; SMARCA2 activ: inactive; Rtt109 Vps75: inactive; esBAF inh: inactive

Results for O=C(C[C@@H]1C[C@@H]2c3cc(NC(=O)CC4CC4)ccc3O[C@@H]2[C@@H](CO)O1)NCC1CC1 ?
esBAF inh: inactive

How did O=S(=O)(N[C@H]1CC[C@@H](CCn2cc(-c3cccnc3)nn2)O[C@@H]1CO)c1ccc(F)cc1 do in these assays?
esBAF inh: inactive

What do the screens show for `CC(C)c1ccc2c(c1)C1(NN=C(c3ccccc3)S1)C(=O)N2` (stereo unspecified)?
DYRK1A inh: inactive; CDK5 inh: inactive; dFosB activator: inactive; SMARCA2 activ: inactive; Rtt109 Vps75: inactive; esBAF inh: 87

Compound activity: PubChem BioAssay, several laboratories
